Assay outcomes as filed in PubChem.
A-T KAP1 phos: qHTS Assay for Identifying a Potential Treatment of Ataxia-Telangiectasia; F2112 A-T fibroblasts, KAP-1 phosphorylation AlphaLISA; neocarzinostatin DNA damage 30 min before lysis; Potency, µM (highest dose often 57.5 µM), hits mostly activators; actives 0.19% (n = 320,000); AID 485349, 2010; further: nearly all actives have a fitted effect of over 45% in size
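hTERT-immortalized A-T patient fibroblasts (F2112), 500 cells/well in OPTI-MEM, 1% FBS, got compounds for 60 min, then NCS for 30 min at 37C. Lysates were then assayed for phospho-KAP-1 by AlphaLISA (anti-pKAP1 donor, anti-KAP1 acceptor beads), 6 hr at 25C.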
Nrf2 block: Nrf2 qHTS screen for inhibitors; Potency, µM (doses to about 46 µM), usual class: inhibitors; A549 ARE-Fluc reporter, luciferase luminescence, 18-24 h; actives 2.1% (n = 360,000); further: nearly all actives have a fitted effect of over 60% in size
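Cells were seeded and rested 2 h, then exposed to compounds for 18-24 h. CellTiter-Fluor was read first as a viability measure. BugLite was added 15 min before the final luminescent read of ARE-luciferase activity in A549 cells.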
A549 tox: Nrf2 qHTS screen for inhibitors: counterscreen for cytotoxicity | Potency, µM (series often up to 46 µM), usual class: inhibitors | A549 ARE-Fluc cells, CellTiter-Fluor viability, 18-24 h | AID 504648, 2011 | actives 0.16% (n = 390,000)
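A549 ARE-Fluc cells in 5% FBS OPTI-MEM, 5000 cells/well, rested 2 h then exposed to compounds in concentration-response for 18-24 h at 37 °C. Viability by CellTiter-Fluor fluorescence (Ex 405/Em 525) after 30 min; luciferase luminescence (BugLite, 15 min, RT) read afterwards.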
TCR act: Activators of T cell receptors: qHTS campaign | primary human leukocytes, anti-CD3, IL-2 HTRF, 48 h | Potency, µM (highest dose often 9.22 µM), hits mostly activators | 330,000 tested, under 10 active
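Readout: HTRF IL-2, Eu-cryptate/d2 antibody pair, 320nm excitation, 665nm emission. Stimulus: a-CD3 beads, no co-stimulation. Cells: primary human leukocytes. Exposure: 48 hr with compound.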
CCT chaperon mod: High-Throughput Screening for Modulators of Cytosolic Chaperonin Activity. activity change, % (test concentration not listed), hits read low. actives 0.3% (n = 360,000). AID 651819, 2012. purified chaperonin ATPase assay, HTRF ADP detection, 30 min; in the data active means activity change below about -30%
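TRiC at 40 or 20 nM final (batch-dependent) in 30 mM Tris pH 7.4, 100 mM KCl, 5 mM MgCl2, 1 mM DTT, with compound at single 76 uM and 10 uM ATP, 30 min at 37 deg C. ADP detected by HTRF Transcreener, 665/615 ratio.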
Nrf2 activator: qHTS of Nrf2 Activators. actives 0.31% (n = 410,000). AREc32 ARE-luciferase reporter (MCF7-derived line), luminescence, 24 h. Potency, µM (top dose mostly 46.1 µM), most hits filed as activators; further: nearly all actives have a fitted effect of over 65% in size
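Luciferase luminescence (Steady-Glo, 30 min at room temperature) served as the read-out of ARE activation in AREc32 cells treated with compounds for 24 hr at 37 deg C.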
Numbers stand for hits; - = inactive; ? = inconclusive; . = no result given; [ ] = remark or other dose. A selection: hits, their analogues and other compounds. The true share with any hit is near 2.6%. Unless noted, the call rests on the fitted dose curve; in most records, active means well fitted curve in the direction sought with a large enough effect; inconclusive means small, poorly fitted or top-dose-only effect, or another doubt; inactive means no such curve, though single readings can be large; an effect the other way counts as inactive or inconclusive.

SMILES	A-T KAP1 phos	Nrf2 block	A549 tox	TCR act	CCT chaperon mod	Nrf2 activator
OCCN1CCN(c2ncnc3c2c(-c2ccccc2)cn3-c2ccc(F)cc2)CC1	-	?	?	-	-	-
Cc1ccc2nc(-c3ccccc3)cn2c1	-	6.5µM	-	-	-	-
O=C(NCCCN1CCOCC1)c1ccc(S(=O)(=O)Nc2cccc(C(F)(F)F)c2)cc1	-	-	-	-	-36.9	-
CN1CCN(c2cc(N3CCN(C(=O)c4ccco4)CC3)c3c4c(onc24)-c2ccccc2C3=O)CC1	-	?	-	-	-	-
Cc1ccc(S(=O)(=O)N2CCOCC2)cc1C(=O)N(C)CCOc1ccc(Cl)cc1	22µM	?	-	-	-	-
C[C@@H]1CN([C@H](C)CO)C(=O)CCCn2cc(nn2)CO[C@H]1CN(C)S(=O)(=O)c1ccc2c(c1)OCCCO2	.	.	.	.	-	-
Cc1cc2c(c(=O)o1)C(c1ccc([N+](=O)[O-])o1)C(C#N)=C(N)O2 (stereo not given)	31.6µM	-	-	-	-	-
COc1cc(C=O)ccc1OS(=O)(=O)c1ccccc1[N+](=O)[O-]	-	-	-	-	-42	?
CC(=O)N1c2ccc(S(=O)(=O)NCC3CCC(C(=O)Nc4cccc(C)c4)CC3)cc2CC1C (stereo not given)	.	?	-	.	.	-
CCOC(=O)c1ccc(NC(=O)CC2C(=O)N(c3ccc(F)cc3)C(=O)N2Cc2ccc(C)cc2)cc1 (stereo not given)	.	?	-	.	.	-
O=C(Nc1ccc2oc(=O)ccc2c1)c1ccc(-c2cccc([N+](=O)[O-])c2)o1	-	23µM	?	-	-	-
c1ccc(N2N=C(c3cccs3)CC2c2ccco2)cc1 (stereo not given)	28µM	?	?	-	-	-
CC(C)Cn1cc(NC(=O)Nc2cccc(C(F)(F)F)c2)c2ccccc2c1=O	.	23.1µM	-	.	.	-
COc1cc(/C=N/n2cnnc2)ccc1OS(=O)(=O)c1ccccc1[N+](=O)[O-]	-	-	-	-	-	13µM
CCOc1ccc(CCNc2ncnc3onc(-c4ccc(F)cc4)c23)cc1OCC	.	.	-	.	.	-
CCc1ccc2nc(Nc3nc(COC)cc(=O)[nH]3)nc(C)c2c1	-	-	-	-	-	-
CCC(=O)NCCn1c(C)cc2ccccc21	-	-	-	-	-	-
Cc1ccc(CC(=O)Nc2ncc([N+](=O)[O-])s2)cc1	-	?	-	-	-	-
Cc1nc2ccccn2c1-c1csc(Nc2cccc(O)c2)n1	-	-	-	-	-	-
CCCc1nnc(NC(=O)CCC(=O)N2CCN(Cc3ccc(Cl)cc3)CC2)s1	-	15µM	-	-	-	-
Cc1ccccc1NC(=O)N1CCC(CN2CCCC2)CC1	.	?	-	.	.	-
CC1Sc2n(c3ccccc3[n+]2C)N=C1c1ccccc1 (stereo not given)	-	12µM	-	-	-34	?
O=C1CC(c2ccc(O)cc2)Oc2cc(O)cc(O)c21 (stereo not given)	-	-	-	-	-	-
CCCN1C(C(=O)c2ccccc2)=C(OC(=O)c2ccc(F)cc2)c2ccccc2S1(=O)=O	.	?	?	.	.	-
CCOc1ccc2[nH]cc(C(=O)N3CCN(C4CCCCC4)CC3)c(=O)c2c1	.	-	-	-	-57	-
SMILES	A-T KAP1 phos	Nrf2 block	A549 tox	TCR act	CCT chaperon mod	Nrf2 activator
CCCCCN1C(C(=O)c2ccccc2)=C(OC(=O)CC)c2ccccc2S1(=O)=O	.	5.8µM	?	.	.	-
O=C(c1cccc(S(=O)(=O)N2CCCC2)c1)c1cccc(S(=O)(=O)N2CCCC2)c1	-	8.2µM	-	-	-	-
COc1cc(OC)c(OC)cc1CNC(=O)c1ccc(COc2ccccc2)cc1	-	16µM	-	-	-	-
COc1ccc(NC(=O)c2cc3c(s2)CCC(C)C3)cc1S(=O)(=O)N1CCOCC1 (stereo not given)	-	18µM	-	-	-	-[9.22 µM]
CN(CC(=O)NCc1ccccc1)CC(=O)Nc1ccc(Cl)c(C(F)(F)F)c1	-	-	-	-	-	-
COc1ccc(-c2cn3cccnc3n2)cc1NC(=O)Nc1cc(C)ccc1C	-	?	-	.	.	-
CC(C)Cc1ccc(C(C)C(=O)Nc2cccnc2)cc1 (stereo not given)	-	6.5µM	-	-	-	-
O=C1C(=O)N(CCCn2ccnc2)C(c2ccc([N+](=O)[O-])cc2)/C1=C(\O)c1ccc2c(c1)OCCO2 (stereo not given)	-	-	-	-	-	-
CCC(C(=O)NCc1ccc(OC)c(OC)c1)n1nc(C)c2c(C)n(-c3ccc(C)cc3)nc2c1=O (stereo not given)	.	25.9µM	-	.	.	-
O=C(Cc1cccs1)Nc1ccc(Cl)c(S(=O)(=O)N2CCOCC2)c1	-	16.4µM	-	-	-	-
CN(Cc1cccc(Cl)c1Cl)C(=O)c1cccc(S(=O)(=O)N2CCN(Cc3ccccc3)CC2)c1	-	13µM	-	-	-	-
CCOc1ccc(NC(=O)CN2C(=O)C(c3ccc(Cl)cc3)=NC2(C)C)cc1	.	-	-	.	.	-
Cc1nnc(SCCN2C(=O)c3ccccc3C2=O)nc1C	.	-	-	-	-	-
CCOC(=O)c1ccc(N2C(=O)C(CC(=O)NC)N(CCc3ccc(OC)c(OC)c3)C2=S)cc1 (stereo not given)	-	-	-	-	-	?
COc1cc(NC(=S)Nc2ccccn2)c(OC)cc1Cl	-	-	-	-	-	4µM
CS(=O)c1nc(-c2ccc(Br)cc2)cc(-c2ccccc2)c1C#N (stereo not given)	-	15µM	?	-	-	-
COc1cc(Cl)c(C)cc1NC(=O)CC1Oc2ccccc2NC1=O (stereo not given)	.	-	-	.	.	-
CCCN1CNc2c(c(=O)[nH]c(=S)n2CCc2c(C)cccc2C)C1	.	-	-	.	.	.
CCN(CC)S(=O)(=O)c1cccc(NC(=O)CNc2cccc(S(=O)(=O)N3CCCC3)c2)c1	-	26µM	?	-	-	-
Cc1ccc(NS(=O)(=O)c2cccc(C(=O)NCC3CCCO3)c2)cc1 (stereo not given)	-	20.6µM	-	-	-	-
COc1ccc(OCc2ccc(-c3nc(C#N)c(NCc4ccccc4)o3)o2)cc1	.	?	?	.	.	-
CCCCOc1ccc(C(=O)NCc2nnnn2-c2ccc(C)c(C)c2)cc1	.	.	-	.	.	-
O=C1NC(=S)S/C1=C\c1cccc([N+](=O)[O-])c1	.	18.4µM	?	-	-	-
Cc1ccc(NS(=O)(=O)c2cc(C(=O)Nc3cccc([N+](=O)[O-])c3)ccc2C)cc1	-	?	?	-	-	-
Cc1cccc(N2CCN(CCCNC(=O)c3sc4ncccc4c3-n3cccc3)CC2C)c1 (stereo not given)	.	.	-	.	.	-
CCC(C)NC(=O)C1CCN(S(=O)(=O)c2ccc3c(ccn3CC)c2)CC1 (stereo not given)	.	.	-	.	.	-
CC1=C(C(=O)OCc2ccc3c(c2)OCO3)C(c2ccccc2)NC(=O)N1 (stereo not given)	-	8.2µM	-	-	-	-
